From PubChem BioAssay AID1434 (Sanford-Burnham Center for Chemical Genomics, 2008)
Among all 220,000 compounds or so, about 1,600 (0.73%) were called active.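 The calls were made as follows: active = mean inhibition across duplicate retests at 20 µM reaching about 50% (limit read from the data); inactive = the rest, inconclusive results apart.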 This excerpt belongs to a sample that is enriched for actives.

Target: Runt-related transcription factor 1 (Homo sapiens) + Core-binding factor subunit beta (Homo sapiens) (UniProt Q01196+Q13951)
Assay: disruptors of Runt domain/CBFb-SMMHC interaction – biochemical, FRET, Cerulean-Runt, Venus-CBFb-SMMHC, uHTS, primary screen (AID 1434);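 also: 0% = DMSO wells and 100% = wells with excess untagged CBFb-SMMHC; inhibitors lower the FRET ratio by blocking Runt binding to CBFb-SMMHC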
Conditions: Cerulean-Runt/Venus-CBFb-SMMHC FRET ratio 530/480, 1 h, at 20 µM, stronger effect = higher value

Chain of Runt-related transcription factor 1 (Homo sapiens) + Core-binding factor subunit beta (Homo sapiens) (Q01196 whole entry, looked up, the tested form may be a part): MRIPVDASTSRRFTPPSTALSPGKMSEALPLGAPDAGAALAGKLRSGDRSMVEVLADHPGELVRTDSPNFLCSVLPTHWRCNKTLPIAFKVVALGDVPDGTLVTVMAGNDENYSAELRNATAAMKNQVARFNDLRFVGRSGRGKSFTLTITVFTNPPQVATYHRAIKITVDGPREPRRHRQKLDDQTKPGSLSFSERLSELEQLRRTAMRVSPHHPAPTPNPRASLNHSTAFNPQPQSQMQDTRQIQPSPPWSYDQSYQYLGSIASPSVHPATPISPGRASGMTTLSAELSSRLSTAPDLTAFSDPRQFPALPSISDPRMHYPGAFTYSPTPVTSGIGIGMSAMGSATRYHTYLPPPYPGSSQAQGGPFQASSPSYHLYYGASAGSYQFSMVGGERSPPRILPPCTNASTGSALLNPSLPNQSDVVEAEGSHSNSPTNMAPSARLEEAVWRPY
Chain of Runt-related transcription factor 1 (Homo sapiens) + Core-binding factor subunit beta (Homo sapiens) (Q13951 whole entry, looked up, the tested form may be a part): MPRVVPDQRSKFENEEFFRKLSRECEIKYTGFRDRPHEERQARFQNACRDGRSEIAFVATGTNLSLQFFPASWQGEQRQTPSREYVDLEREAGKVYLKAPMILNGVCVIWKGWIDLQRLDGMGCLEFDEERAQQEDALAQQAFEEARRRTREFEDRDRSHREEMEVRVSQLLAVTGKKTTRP

| SMILES | inhibition | inhibition (retest duplicate average) [%] |
| --- | --- | --- |
| CC(C)N(Cc1ccccc1)C(=O)COC(=O)c1cnccn1 | -2.4% (inactive) |  |
| COc1ccccc1N1N=C(c2cccs2)CC1c1ccccc1 (stereo not drawn) | 48% (inactive) |  |
| CCCCCCc1cc2cc(-c3nnc(-c4ccccc4)o3)c(=O)oc2cc1O | 80.9% (active) | 146 |
| Cc1cc(C)c2c3c(sc2n1)C(c1ccccc1)C(C#N)=C(N)O3 (stereo not drawn) | 113% (active) | 141 |
| CCc1ccc2oc(=O)cc(CN3CCCCC3C)c2c1 (stereo not drawn) | -0.5% (inactive) |  |
| Cc1ccc(-c2nc3ccccc3[nH]c2=O)cc1 | 3.7% (inactive) |  |
| Cc1c(CCOC(=O)c2cc([N+](=O)[O-])ccc2Cl)sc[n+]1CCCCS(=O)(=O)[O-] | -0.3% (inactive) |  |
| COCc1[nH]nc2c1C(C1C=CCCC1)C(C#N)=C(N)O2 (stereo not drawn) | 3.6% (inactive) |  |
| CC(OC(=O)c1ccc(NS(=O)(=O)c2ccc3[nH]c(=O)[nH]c3c2)cc1)C(=O)Nc1cccc(Cl)c1Cl (stereo not drawn) | -5.6% (inactive) |  |
| OC(COCC1COc2ccccc2O1)CN1CCN(c2ccc(F)cc2)CC1 (stereo not drawn) | 0.5% (inactive) |  |
| O=C(NCCN1CCOCC1)c1ccc2c(c1)ncn2C1CCCC1 | 0.2% (inactive) |  |
| CCOC(=O)Cc1csc(SCc2cc(=O)oc3cc(O)ccc23)n1 | 121% (active) | 114 |
| COc1ccc(-c2cc(-c3ccc(N)cc3)nc(N)c2C#N)cc1OC | 52.8% (inactive) | 46.8 |
| O=C(COC(=O)/C=C/c1cccc(Cl)c1)NCCc1ccccc1 | 0.9% (inactive) |  |
| CN(C)c1ccnc2sc(C(=O)c3ccccc3)c(N)c12 | 39.2% (inactive) |  |
| Cc1cc2c(cc1C)[n+](C)cn2CC(O)COCC1CC=CCC1 (stereo not drawn) | 7.6% (inactive) |  |
| Cc1ccc(-n2c(=O)c(C#N)cc3c(=O)n4ccccc4nc32)cc1C | 58.7% (active) | 72.9 |
| Cc1c(CCC(=O)O)c(=O)oc2cc3occ(-c4ccccc4)c3cc12 | -3.4% (inactive) |  |
| CCC(C)OC(=O)C(C)Oc1ccc(-c2ccccc2)cc1 (stereo not drawn) | -4.2% (inactive) |  |
| CCOC(=O)CCc1c(C)c(C#N)c2[nH]c3ccccc3n2c1=O | -6.1% (inactive) |  |
| COc1ccc(CCn2c(-c3ccco3)nc3nc4ccccc4nc32)cc1OC | -7.1% (inactive) |  |
| COc1ccc(CCNC2=C(Cl)C(=O)N(Cc3ccccc3)C2=O)cc1OC | 92.2% (active) | 70.6 |
| CCN1CC=C2C(C#N)=C(N)C(C#N)(C#N)[C@H](c3ccoc3)[C@H]2C1 | -20.7% (inactive) |  |
| Nc1c(C(=O)c2cccs2)sc2nsc(SCCN3CCCCC3)c12 | -179% (inactive) |  |
| CC(C)c1cc(NCc2ccccn2)n2c(nc3ccccc32)c1C#N | 29.3% (inactive) |  |

| SMILES | inhibition | inhibition (retest duplicate average) [%] |
| --- | --- | --- |
| CCCC(=O)N1c2ccccc2NC2=C(C(=O)CCC2)C1c1ccc(F)cc1 (stereo not drawn) | -4.3% (inactive) |  |
| CC(C)(C)c1ccc(C(=O)NCC(=O)OCN2C(=O)c3ccccc3C2=O)cc1 | 4.7% (inactive) |  |
| CCOC(=O)c1c(C)c(C(=O)NCCc2ccc(S(N)(=O)=O)cc2)c(C)n1CC | -1.6% (inactive) |  |
| O=C(Oc1c(-c2ccco2)oc2ccccc2c1=O)c1cccnc1 | 92.5% (active) | 70.6 |
| CCCCCCCN=C(C)c1ccccc1O | -0.5% (inactive) |  |
| CN(C(=O)CSc1nnc(-c2c[nH]c3ccccc23)o1)C1CCS(=O)(=O)C1 (stereo not drawn) | 2.4% (inactive) |  |
| CCOC(=O)CNC(=O)CSc1nnc(-c2cccc(OC)c2)n1CC | 60.6% (active) | 67.7 |
| COc1ccc(OC)c2[nH]c(=O)c(CCNC(=O)C(=O)c3c[nH]c4ccccc34)cc12 | 0.3% (inactive) |  |
| CCc1ccc(C(=O)OCC(=O)NCC(F)(F)F)cc1 | -1.7% (inactive) |  |
| CCN(CC)c1ccc2cc(C(N)=O)/c(=N\NC(=O)c3ccncc3)oc2c1 | -128% (inactive) |  |
| COc1cc(/C=N/NC(=S)Nc2cccnc2)cc(OC)c1O | 3% (inactive) |  |
| CCC1=C(C(=O)OC)C(c2cc(OC)ccc2OC)C(C#N)=C(N)O1 (stereo not drawn) | -8.1% (inactive) |  |
| CCc1ccc(CNC(=O)C2CC(=O)N(CCc3ccc(C)cc3)C2)cc1 (stereo not drawn) | -1.7% (inactive) |  |
| CCOC(=O)c1c(NC(=S)Nc2ccccc2C)sc2c1CCC2 | 4% (inactive) |  |
| NC(=O)c1c(Nc2nc3c(F)cccc3s2)sc2c1CCCC2 | 104% (active) | 175 |
| COc1ccc(CCn2c(=N)c(C(=O)NCc3ccco3)cc3c(=O)n4cccc(C)c4nc32)cc1 | 142% (active) | 170 |
| N#Cc1c(C(F)(F)F)cc(-c2ccccc2)nc1SCC(=O)N1CCOCC1 | -9.3% (inactive) |  |
| C#CCNC(=O)C1=C[C@@H](c2ccccc2)[C@H](CCCO)[C@@H](OCC)O1 | 1.4% (inactive) |  |
| CCOC(=O)C1CCN(CCC(=O)Nc2cccc(C)c2)CC1 | 0.1% (inactive) |  |
| CCCC(=O)Nc1nnc(-c2ccccc2)o1 | 0.5% (inactive) |  |
| Cc1cc(=O)oc2c(C(=O)c3ccccc3)c(OCC(N)=O)ccc12 | -4.4% (inactive) |  |
| O=C(CSc1ncn[nH]1)Nc1nsc(-c2ccccc2)n1 | 3.7% (inactive) |  |
| C/C(=N/OC(=O)c1c(-c2c(F)cccc2Cl)noc1C)c1cnccn1 | 0.1% (inactive) |  |
| COc1cccc(C(=O)c2cc3ccc(O)cc3oc2=O)c1 | 165% (active) | 194 |
| CC(C)CCNC(=O)C1CCC(CNc2c(N3CCC(C)CC3)c(=O)c2=O)CC1 (stereo not drawn) | -1.8% (inactive) |  |

| SMILES | inhibition | inhibition (retest duplicate average) [%] |
| --- | --- | --- |
| COc1ccc(-n2c(C)nn(CC3CC3)c2=O)cc1 | -6% (inactive) |  |
| Cc1ccc(NC(=O)C2(N3CCC3=O)CCCCC2)cc1 | 3.4% (inactive) |  |
| CCc1ccc(NC(=O)Nc2ccncc2)cc1 | -0.3% (inactive) |  |
| COc1ccc(-c2cc3ccc(OCc4nn[nH]n4)cc3oc2=O)cc1 | 16.9% (inactive) |  |
| CS(=O)(=O)c1sc2nc(-c3ccccc3)cc(-c3ccccc3)c2c1N | 83.9% (active) | 108 |
| CCn1c(=N)c(S(=O)(=O)c2ccc(F)cc2)cc2c(=O)n3ccccc3nc21 | -20.7% (inactive) |  |
| N#CC1=C(N)Oc2c(ccc3cccnc23)C1c1ccncc1 (stereo not drawn) | -1.6% (inactive) |  |
| CC(C)(C)c1cc(C(=O)N/N=C/c2ccc([N+](=O)[O-])s2)n[nH]1 | -11.1% (inactive) |  |
| O=C(Cn1c(-c2ccccn2)nc2ccccc21)NCCN1CCOCC1 | -0.1% (inactive) |  |
| CC(C)OCCCNC(=O)c1cc(Sc2ccc(F)cc2)nc2ccccc12 | 0.5% (inactive) |  |
| Cc1nc2c(c(=O)n1Cc1ccco1)c1nc3ccccc3nc1n2Cc1ccccc1 | 51.6% (active) | 50.7 |
| NS(=O)(=O)c1ccc(NC2=CC(c3ccc(F)cc3)N(c3ccc(S(N)(=O)=O)cc3)C2=O)cc1 (stereo not drawn) | -4.3% (inactive) |  |
| Cc1cccn2c(=O)c3cc(C(=O)N4COCC4(C)C)n(C)c3nc12 | 1.5% (inactive) |  |
| COC(=O)C1=CN(C)C=C(C(=O)OC)C1c1ccc(Cl)cc1Cl | 60.9% (active) | 91.8 |
| N#Cc1c(C(F)(F)F)cc(-c2ccc(Cl)cc2)nc1SCC(=O)O | 0.8% (inactive) |  |
| O=C(Nc1ccc(Cl)cc1)Nc1nnc(/C=C/c2ccccc2)s1 | 6.5% (inactive) |  |
| CCCn1c(=NC(C)=O)c(C(=O)OCC)cc2c(=O)n3ccccc3nc21 | 58.9% (active) | 115 |
| Cc1nc(C(=O)Nc2ccc(Cl)cc2)sc1C1(C)CC(c2ccccc2)=NO1 (stereo not drawn) | -2.6% (inactive) |  |
| Cc1ccc(C(=O)O)cc1NC(=O)c1ccc(Cn2nc(C)c(Cl)c2C)o1 | -2.9% (inactive) |  |
| Cc1ccc(Cl)cc1NC(=O)c1ccccn1 | -0.3% (inactive) |  |
| Cc1cc(C)c(C#N)c(N2CCC(C(N)=O)CC2)n1 | 3% (inactive) |  |
| Nc1nc(CC(=O)CSc2ccc(Cl)cc2)nc(Nc2ccc(F)cc2)n1 | -7.5% (inactive) |  |
| N#CC1=C(N)Oc2cc(O)ccc2C1C1CCCCC1 (stereo not drawn) | 120% (active) | 132 |
| COc1ccc2c(c1)CCc1c(C(=O)N3CCCC3)noc1-2 | -2.4% (inactive) |  |
| CC(=O)c1cc(C#N)c(SCC(=O)Nc2nccs2)nc1C | -3.8% (inactive) |  |

| SMILES | inhibition | inhibition (retest duplicate average) [%] |
| --- | --- | --- |
| O=c1[nH]c(CN2CCN(S(=O)(=O)c3ccc4c(c3)OCCO4)CC2)nc2sc3c(c12)CCCC3 | -6.3% (inactive) |  |
| CSc1nc(N)c(C#N)c(-c2ccccc2Cl)c1C#N | 2% (inactive) |  |
| Cc1cc(NCc2ccco2)n2c(nc3ccccc32)c1C#N | 86.1% (active) | 66 |
| Cc1ccc(S(=O)(=O)c2c(N)n(C)c3nc4ccccc4nc23)cc1 | 22% (inactive) |  |
| O=C(CC1CCCCC1)NCc1ccc(F)cc1 | -2% (inactive) |  |
| CC(C)N1C(=S)SC(C)(C)C1n1oc(=O)n(-c2ccc(Cl)c(Cl)c2)c1=O (stereo not drawn) | 4.2% (inactive) |  |
| CN1OC(COC(=O)c2ccc(Cl)cc2)CC1c1ccccc1 (stereo not drawn) | 3.2% (inactive) |  |
| COc1cccc(NC(=O)CN(C)C(=O)/C=C/c2cc(OC)ccc2OC)c1 | -3.2% (inactive) |  |
| COC(=O)CCCC1=CC2=CC(=O)C(C)(OC(=O)c3cccs3)C(=O)C2=CN1CC(C)C (stereo not drawn) | -2.8% (inactive) |  |
| O=c1oc2c(CN3CCCCC3)c(O)ccc2c2c1CCCCC2 | 93.5% (active) | 148 |
| CCOc1ccc2cc(C#N)c(SCC(=O)OC)nc2c1 | -89.9% (inactive) |  |
| CCn1c(=N)c(C(=O)NCCCOC)cc2c(=O)n3cccc(C)c3nc21 | 58.1% (active) | 72.9 |
| N#CC1=C(N)Oc2c(sc3ccccc23)C1c1ccco1 (stereo not drawn) | 9.4% (inactive) |  |
| COc1ccc(CCNC(=O)c2ccco2)cc1 | -1.4% (inactive) |  |
| O=c1c2c(nc3cc(-c4cccc(Cl)c4)[nH]n13)CCCC2 | -1.8% (inactive) |  |
| Cc1cc2nc(C(F)(F)F)cc(-c3cccs3)n2n1 | -2.5% (inactive) |  |
| O=C1c2ccccc2S(=O)(=O)N1CC(O)Cn1c2ccccc2c2ccccc21 (stereo not drawn) | 4.1% (inactive) |  |
| N#CC1=C(N)N(c2ccccc2)C2=C(C(=O)CCC2)C1c1ccccc1 (stereo not drawn) | 29.5% (inactive) |  |
| CCC(C)(C)n1nnnc1C(c1cccs1)N1CCN(c2nc3ccccc3s2)CC1 (stereo not drawn) | -1% (inactive) |  |
| CCCc1cc(=S)n2c([nH]c3ccccc32)c1C#N | 81.2% (active) | 153 |
| CCOC(=O)c1c(NC(=S)Nc2ccccc2)sc2c1CCN(C)C2 | 159% (active) | 140 |
| Cc1cc(=O)[nH]c2nnnn12 | -4.2% (inactive) |  |
